Results as given in PubChem BioAssay (EPA / NIEHS).
Values joined by “and” are separate entries in the source; they are usually repeats but may differ in a detail not shown here. Identical values can stand only once. Active and inactive are the calls of the source. Rule for the calls: active = hit-call score of the fitted dose curve at least 0.9, where 1 is the maximum; inactive = score below 0.9.

assay: BSK_BE3C_SRB: Viability Assessment in the BioMAP Diversity Plus: BE3C Assay (AID 2283028); settings: primary human bronchial epithelial cells;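 for AC50: fitted both ways so AC50 may mark signal gain or loss versus DMSO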
Procedure: BSK_BE3C is a cell-based, multiplexed-readout assay that uses bronchial epithelial cell, a human lung primary cell, with measurements taken at 24 hours after chemical dosing in a 96-well plate.BSK_BE3C_SRB is an assay component measured in the BSK_BE3C assay. It measures 0.1% sulforhodamine related to cell death using Sulforhodamine staining technology.Data from the assay component BSK_BE3C_SRB was analyzed into 1 assay endpoint. This assay endpoint, BSK_BE3C_SRB, was analyzed with bidirectional fitting relative to DMSO as the negative control and baseline of activity. Using a type of viability reporter, gain or loss-of-signal activity can be used to understand changes in the signaling. Furthermore, this assay endpoint can be referred to as a primary readout, because this assay has produced multiple assay endpoints where this one serves a signaling function. To generalize the intended target to other relatable targets, this assay endpoint is annotated to the cell morphology intended target family, where the subfamily is cell conformation.
The levels of cell surface (or secreted, indicated by the prefix "s") biomarker endpoints were measured by ELISA. Overt cytotoxicity to cells in confluent adherent cultures (all systems other than the BT system) was assessed by measuring total protein levels using sulforhodamine B (SRB) staining in parallel cultures at the time of biomarker measurements, indicated as SRB endpoints. For proliferation assays for adherent cell types, individual cell types are cultured at sub-confluence and relative cell numbers quantified by SRB staining at time points optimized for each system (48 h: 3C and CASM3C systems; 72 h: BT and HDF3CGF systems; 96 h: SAg system). SRB was performed by staining cells with 0.1% SRB after fixation with 10% TCA and reading wells at 560 nm.Viability and proliferation of PBMC (T cells) was quantified by Alamar Blue reduction for the SAg and BT systems. For PBMC viability (referred to as PBMC Cytotoxicity within the assay endpoint names), cells were plated (75,000/well in a 96-well plate) and then chemical samples added for 1 h before addition of activators, SEB and TSST-1 (20 ng/mL final concentration each). Cells were incubated for 90 h. Then, Alamar Blue (20 uL/well) (Invitrogen, Cat DAL1100) was added for 6 h, and the plates were read with a fluorescence microplate reader at 546/580 nm (excitation/emission). For PBMC proliferation, cells were plated and activated as above but incubated for only 16 h prior to addition of Alamar Blue. Plates were read after 6 h.

Structure (SMILES)	AC50	outcome
OCCCC(F)(F)C(F)(F)C(F)(F)C(F)(F)C(F)(F)C(F)(F)C(F)(F)F	49.1 µM (active) and 52.5 µM (active)	
CCO[Si](CCC(F)(F)C(F)(F)C(F)(F)C(F)(F)C(F)(F)C(F)(F)F)(OCC)OCC		inactive
C#C[C@]1(O)CC[C@H]2[C@@H]3CCc4cc(OC)ccc4[C@H]3CC[C@@]21C		inactive
FC(F)(F)C(F)(F)C(F)(F)C(F)(F)C(F)(F)C(F)(F)CCS		inactive
FC(F)(F)C(F)(F)C(F)(F)C(F)(F)C(F)(F)C(F)(F)C(F)(F)C(F)(F)CCS		inactive
CC(CCl)OP(=O)(OC(C)CCl)OC(C)CCl (stereo not given)		inactive
C=CC(=O)OCC(F)(F)C(F)(F)C(F)(F)C(F)(F)COC(=O)C=C		inactive
O=C(O)C=C(C(F)(F)F)C(F)(F)F		inactive
CCCCNc1ccccc1		inactive
CO[Si](OC)(c1ccccc1)c1ccccc1		inactive
CCCCCCCCC(F)(F)C(F)(F)C(F)(F)C(F)(F)C(F)(F)C(F)(F)F		inactive
O=C(O)C(F)(F)C(F)(F)C(F)F		inactive
COC(=O)CCC(F)(F)C(F)(F)C(F)(F)C(F)(F)F		inactive
O=S(=O)(OCCOC(F)(F)F)C(F)(F)F		inactive
CCCCCCOC(=O)c1ccccc1O		inactive
CCCCC(CC)COP(=O)(O)OCC(CC)CCCC (stereo not given)		inactive
O=C(O)C(F)(F)C(F)(F)C(F)(F)C(F)(F)F		inactive
O=S(=O)(OCC(F)F)C(F)(F)F		inactive
O=C(O)C(F)(OC(F)(F)C(F)(OC(F)(F)C(F)(F)C(F)(F)F)C(F)(F)F)C(F)(F)F (stereo not given)		inactive
C=CC/C=C/C/C=C/C/C=C/C		inactive

Structure (SMILES)	AC50	outcome
CCCCCCC(C)OC(=O)CCCCC(=O)OC(C)CCCCCC (stereo not given)		inactive
FC(F)(F)C(F)(F)C(F)(F)C(F)(F)C(F)(F)C(F)(F)C(F)(F)I		inactive
O=C(O)C(F)(F)C(F)(F)C(F)(F)C(F)(F)C(F)(F)C(F)(F)C(F)(F)C(F)(F)C(F)(F)C(F)(F)C(F)(F)C(F)(F)C(F)(F)F		inactive
OCC(F)(F)C(F)(F)C(F)(F)C(F)F		inactive
CCc1c(Br)c(Br)c(Br)c(Br)c1Br		inactive
O=P(O)(O)OCCC(F)(F)C(F)(F)C(F)(F)C(F)(F)C(F)(F)C(F)(F)F		inactive
OCC(F)(F)C(F)(F)C(F)(F)F		inactive
Cc1ccc(S(=O)(=O)OCC(F)(F)C(F)(F)C(F)(F)C(F)(F)C(F)(F)C(F)F)cc1		inactive
O=C(O)C(F)(F)C(F)(F)OC(F)(F)F		inactive
O=C(Cl)C(F)(F)C(F)(F)C(F)(F)C(F)(F)C(F)(F)C(F)(F)C(F)(F)C(F)(F)F	58.5 µM (active) and 46.6 µM (active) and 47.3 µM (active)	
Nc1ccc([N+](=O)[O-])cc1O		inactive
CC(C)(C)C(=O)CC(=O)C(F)(F)C(F)(F)C(F)(F)F		inactive
FC(F)(F)C(F)(F)C(F)(F)N(C(F)(F)C(F)(F)C(F)(F)F)C(F)(F)C(F)(F)C(F)(F)F		inactive
OCC(F)(F)C(F)(F)C(F)(F)C(F)(F)C(F)(F)C(F)(F)F		inactive
OCCCC(F)(F)C(F)(F)C(F)(F)F		inactive
C=C(C)C(=O)OCCC(F)(F)C(F)(F)C(F)(F)C(F)(F)C(F)(C(F)(F)F)C(F)(F)F		inactive
CS(C)(=O)=O		inactive
CCCCCCCCCCCCCCCC[N+](C)(C)Cc1ccccc1	5.04 µM (active)	
C=CC(F)(F)C(F)(F)C(F)(F)C(F)(F)C(F)(F)C(F)(F)C(F)(F)C(F)(F)C=C		inactive
CCCCOCCOCCOC(=O)CCCCC(=O)OCCOCCOCCCC		inactive
